Values joined by “and” are separate entries in the source; they are usually repeats but may differ in a detail not shown here. Identical values can stand only once. Active and inactive are the calls of the source. Unless noted, no rule for the calls is given here.

From PubChem BioAssay come the findings set out here.

L-lactate dehydrogenase (Plasmodium falciparum (isolate CDC / Honduras)), sequence (Q27743 whole entry, looked up): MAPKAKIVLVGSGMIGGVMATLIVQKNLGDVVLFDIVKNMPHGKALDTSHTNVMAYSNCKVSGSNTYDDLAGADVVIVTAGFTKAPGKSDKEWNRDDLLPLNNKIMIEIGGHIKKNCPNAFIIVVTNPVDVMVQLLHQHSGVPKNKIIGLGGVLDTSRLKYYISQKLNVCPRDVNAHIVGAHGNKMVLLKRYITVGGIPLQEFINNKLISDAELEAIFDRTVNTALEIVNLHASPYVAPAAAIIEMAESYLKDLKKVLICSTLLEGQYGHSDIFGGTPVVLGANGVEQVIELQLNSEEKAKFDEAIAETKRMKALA

System in one assay: not listed separately
Description: HepG2 cytotoxicity, primary screen, cytotoxicity control for P. falciparum antimalarial project, cell-based, ATP luminescence (AID 2303;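 active = inhibition above 50%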;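 also: 0% = DMSO wells and 100% = digitonin-killed cells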). To be noted: HepG2 viability, 24-48 h, at 10 µM, stronger effect = higher value.
For `COc1cc(C=NNc2ccnc3cc(Cl)ccc23)ccc1O`, the inhibition is 15% (inactive).

`CCC[C@@H]([C@@H](CC1CCCCC1)C(=O)N[C@H](C(=O)Nc1ccccn1)[C@H](C)CC)N(O)C=O`: the inhibition is 24% (inactive).

Consider `CN(C)C[C@H](O)[C@@H](c1ccccc1)c1ccc(Cl)cc1`, for which the inhibition is 4% (inactive). The same measure, in the same setting: to `CCCC[C@@H](C(=O)NCc1ccccc1C(F)(F)F)N1C(=O)CCC1C(=O)Nc1ccc([N+](=O)[O-])cc1` (some centres undefined) belongs 7% (inactive); to `CC(=NO)C1=C(O)C(c2ccccc2)N(c2ccccc2)C1=O` (centres undefined), 12% (inactive); to `Oc1ccc2ccccc2c1C=NNc1nc(Nc2ccccc2)nc(Nc2ccccc2)n1`, 55% (active).

For `CO[C@H](C)[C@H](NC(=O)[C@H](CC(C)C)[C@H](CCC(F)(F)F)N(O)C=O)C(=O)Nc1nccs1`, the inhibition was 0% (inactive). `COc1ccc2nc(C)cc(NN=Cc3cc(C)ccc3O)c2c1`: the inhibition is 78% (active). Same read-out and setting: to `Cc1[nH]c2ccccc2c1C=NNc1nc(Nc2ccccc2)nc(Nc2ccccc2)n1` belongs 3% (inactive); to `CCC[C@@H]([C@@H](CC(C)C)C(=O)N[C@@H](CCCN=C(N)NS(C)(=O)=O)C(=O)Nc1nccs1)N(O)C=O`, 10% (inactive); to `Oc1cccc(-c2nc3ccc(C4=N[C@H]5CCCC[C@H]5N4)cc3[nH]2)c1`, -3% (inactive). On the same count and under the same terms, to `Oc1ccc(C=NNC(=S)Nc2cccc3ccccc23)c(O)c1` belongs 8% (inactive); to `CCC[C@@H]([C@@H](CC1CCCCC1)C(=O)N[C@H](C(=O)Nc1nccc(N)n1)C(C)(C)C)N(O)C=O`, 25% (inactive). On the same count and under the same terms, to `COc1cc(-c2nc(-c3ccc4c(c3)CCC4=NO)c(-c3ccncc3)[nH]2)ccc1OCCN1CCCCC1` belongs 75% (active); to `O=C(Nc1cccc(-c2nn3ccccc3c2-c2ccnc(Nc3ccc(-c4cc[nH]n4)cc3)n2)c1)c1c(F)cccc1F`, 68% (active).

Consider `ON=C1CCc2cc(-c3nc(-c4cccc(OCCNCc5ccc(F)cc5)c4)[nH]c3-c3ccncc3)ccc21`, for which the inhibition was 76% (active). As for `N=C(N)c1ccc(C=Cc2ccc(C(=N)N)cc2O)cc1`, the inhibition was 10% (inactive).

For the compound `COc1ccc2ncc(F)c(CCN3C[C@H](CNCc4nc5c(cc4Cl)OCC(=O)N5)[C@H](O)C3)c2n1`, the inhibition is 13% (inactive) and 5% (inactive) and 12% (inactive). Regarding `O=C(/C=C/c1ccc(Cl)c(Cl)c1)NCCCCCN1CC[C@H](c2c[nH]c3ccccc23)[C@@H](O)C1`, the inhibition is 34% (inactive). On the same count and under the same terms, to `COc1ccc(Nc2nc(NN=Cc3cc(Cl)ccc3O)nc(Nc3ccccc3)n2)cc1` belongs 55% (active).

`CC[C@H](C)[C@H](NC(=O)[C@H](CC1CCCCC1)[C@H](CC)N(O)C=O)C(=O)Nc1ccccn1`: the inhibition was 14% (inactive). As for `CN(C)c1nc(NN=Cc2cc(Cl)ccc2O)nc(Nc2ccc(F)cc2)n1`, the inhibition was 32% (inactive). Take `CCC[C@@H]([C@@H](CC(C)C)C(=O)N[C@@H](CCCCNC(=O)OCc1ccccc1)C(=O)Nc1ncccn1)N(O)C=O`: the inhibition was 3% (inactive). The same measure, in the same setting: to `COc1ccc(Nc2nc(NN=Cc3cc(Br)c(O)cc3O)nc(Nc3ccc([N+](=O)[O-])cc3)n2)cc1` belongs 30% (inactive); to `COc1ccc2nccc([C@@H](O)CN3CC[C@H](NCc4nc5c(cc4Cl)SCC(=O)N5)[C@H](F)C3)c2c1`, 10% (inactive) and 20% (inactive). The same measure, in the same setting: under `O=[N+]([O-])c1ccc(C=NO)nc1` stands 80% (active).

As to `CC[C@@H]([C@@H](CC(C)C)C(=O)N[C@@H](CCCCNC(=O)OCc1ccccc1)C(=O)Nc1ccccn1)N(O)C=O`, the inhibition is -7% (inactive). On the same count and under the same terms, under `Nc1c2c(nc3ccccc13)C(=Cc1ccc(O)cc1)CCC2` stands 9% (inactive); under `Cc1[nH]c2c(c(=O)c1Cl)-c1ccc(Oc3cccc(C(F)(F)F)c3)cc1C2=O`, 25% (inactive).

Another assay addresses L-lactate dehydrogenase (Plasmodium falciparum (isolate CDC / Honduras)) (UniProt Q27743). Description: PfLDH activity inhibition – cell lysate, 3D7 strain, counter-screen for P. falciparum growth inhibition project (AID 2304).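 Also: 0% = vehicle and 100% = reference inhibitor.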 Conditions: P. falciparum 3D7 crude extract, LDH APAD/NBT absorbance; at 2 µM; stronger effect = higher value.
As for `c1cc2nc(CCCCCc3nc4ccc(C5=N[C@@H]6CCCC[C@@H]6N5)cc4[nH]3)[nH]c2cc1C1=N[C@@H]2CCCC[C@@H]2N1`, the inhibition was 1% (inactive). Take `Oc1ccc(-c2nc(-c3ccc4oc5ccc(-c6[nH]c(-c7ccc(O)cc7)nc6-c6ccccc6)cc5c4c3)c(-c3ccccc3)[nH]2)cc1`: the inhibition was 3% (inactive). Take `CC(C)C[C@@H](C(=O)N[C@H](C(=O)Nc1nccs1)C(C)(C)C)[C@H](CCC(F)(F)F)N(O)C=O`: the inhibition is 5% (inactive). With `COc1ccc(Nc2nc(NN=Cc3cc(Br)ccc3O)nc(Nc3ccc([N+](=O)[O-])cc3)n2)cc1`, the inhibition was 7% (inactive).

Consider `Oc1cccc(-c2nc(-c3ccccc3)c(-c3ccc4oc5ccc(-c6[nH]c(-c7cccc(O)c7)nc6-c6ccccc6)cc5c4c3)[nH]2)c1`, for which the inhibition was 4% (inactive).

In the case of `COc1cc(-c2nc(-c3ccc4c(c3)CCC4=NO)c(-c3ccncc3)[nH]2)ccc1OCCN1CCN(C)CC1`, the inhibition was 3% (inactive). Take `NC(N)=NN=Cc1c[nH]c2ccc(-c3ccccc3)cc12`: the inhibition is -2% (inactive). Same read-out and setting: to `Oc1cccc(-c2nc(-c3cccc(I)c3)c(-c3ccc(-c4nc(-c5cccc(O)c5)[nH]c4-c4cccc(I)c4)cc3)[nH]2)c1` belongs -2% (inactive); to `C[C@@H]([C@@H](CCCc1ccc(Cl)cc1)C(=O)N[C@H](C(=O)Nc1cccnc1)C(C)(C)C)N(O)C=O`, 1% (inactive). Same read-out and setting: to `CCOc1cc(C=NNc2nc(C)cc(-n3nc(C)cc3C)n2)ccc1O` belongs 2% (inactive); to `Oc1ccc2ccccc2c1C=NNc1nc(Nc2ccccc2)nc(N2CCOCC2)n1`, -5% (inactive); to `COc1cc(C=NNc2ccnc3cc(Cl)ccc23)ccc1O`, -7% (inactive).

In the case of `CCC[C@@H]([C@@H](CC1CCCCC1)C(=O)N[C@H](C(=O)Nc1ccccn1)[C@H](C)CC)N(O)C=O`, the inhibition was 2% (inactive). Still for that read-out and setting: under `CN(C)C[C@H](O)[C@@H](c1ccccc1)c1ccc(Cl)cc1` stands 2% (inactive); under `CCCC[C@@H](C(=O)NCc1ccccc1C(F)(F)F)N1C(=O)CCC1C(=O)Nc1ccc([N+](=O)[O-])cc1` (some centres undefined), 0% (inactive); under `CC(=NO)C1=C(O)C(c2ccccc2)N(c2ccccc2)C1=O` (centres undefined), -1% (inactive). On to `Oc1ccc2ccccc2c1C=NNc1nc(Nc2ccccc2)nc(Nc2ccccc2)n1`, for which the inhibition was -2% (inactive). Same read-out and setting: to `CO[C@H](C)[C@H](NC(=O)[C@H](CC(C)C)[C@H](CCC(F)(F)F)N(O)C=O)C(=O)Nc1nccs1` belongs 1% (inactive). Take `COc1ccc2nc(C)cc(NN=Cc3cc(C)ccc3O)c2c1`: the inhibition was -2% (inactive). Still for that read-out and setting: to `Cc1[nH]c2ccccc2c1C=NNc1nc(Nc2ccccc2)nc(Nc2ccccc2)n1` belongs 6% (inactive). The same measure, in the same setting: to `CCC[C@@H]([C@@H](CC(C)C)C(=O)N[C@@H](CCCN=C(N)NS(C)(=O)=O)C(=O)Nc1nccs1)N(O)C=O` belongs 0% (inactive); to `Oc1cccc(-c2nc3ccc(C4=N[C@H]5CCCC[C@H]5N4)cc3[nH]2)c1`, 1% (inactive); to `Oc1ccc(C=NNC(=S)Nc2cccc3ccccc23)c(O)c1`, -4% (inactive). On to `CCC[C@@H]([C@@H](CC1CCCCC1)C(=O)N[C@H](C(=O)Nc1nccc(N)n1)C(C)(C)C)N(O)C=O`, for which the inhibition is 5% (inactive). The same measure, in the same setting: to `COc1cc(-c2nc(-c3ccc4c(c3)CCC4=NO)c(-c3ccncc3)[nH]2)ccc1OCCN1CCCCC1` belongs 1% (inactive); to `O=C(Nc1cccc(-c2nn3ccccc3c2-c2ccnc(Nc3ccc(-c4cc[nH]n4)cc3)n2)c1)c1c(F)cccc1F`, 5% (inactive).

Regarding `ON=C1CCc2cc(-c3nc(-c4cccc(OCCNCc5ccc(F)cc5)c4)[nH]c3-c3ccncc3)ccc21`, the inhibition is -3% (inactive). On the same count and under the same terms, under `N=C(N)c1ccc(C=Cc2ccc(C(=N)N)cc2O)cc1` stands 4% (inactive); under `COc1ccc2ncc(F)c(CCN3C[C@H](CNCc4nc5c(cc4Cl)OCC(=O)N5)[C@H](O)C3)c2n1`, 0% (inactive) and -2% (inactive) and 2% (inactive). Still for that read-out and setting: to `O=C(/C=C/c1ccc(Cl)c(Cl)c1)NCCCCCN1CC[C@H](c2c[nH]c3ccccc23)[C@@H](O)C1` belongs -3% (inactive). The same measure, in the same setting: to `COc1ccc(Nc2nc(NN=Cc3cc(Cl)ccc3O)nc(Nc3ccccc3)n2)cc1` belongs 0% (inactive); to `CC[C@H](C)[C@H](NC(=O)[C@H](CC1CCCCC1)[C@H](CC)N(O)C=O)C(=O)Nc1ccccn1`, -1% (inactive); to `CN(C)c1nc(NN=Cc2cc(Cl)ccc2O)nc(Nc2ccc(F)cc2)n1`, -3% (inactive). Regarding `CCC[C@@H]([C@@H](CC(C)C)C(=O)N[C@@H](CCCCNC(=O)OCc1ccccc1)C(=O)Nc1ncccn1)N(O)C=O`, the inhibition is 4% (inactive).

Consider `COc1ccc(Nc2nc(NN=Cc3cc(Br)c(O)cc3O)nc(Nc3ccc([N+](=O)[O-])cc3)n2)cc1`, for which the inhibition was 4% (inactive). Consider `COc1ccc2nccc([C@@H](O)CN3CC[C@H](NCc4nc5c(cc4Cl)SCC(=O)N5)[C@H](F)C3)c2c1`, for which the inhibition is -3% (inactive) and 1% (inactive). Same read-out and setting: under `O=[N+]([O-])c1ccc(C=NO)nc1` stands 2% (inactive). The same measure, in the same setting: to `CC[C@@H]([C@@H](CC(C)C)C(=O)N[C@@H](CCCCNC(=O)OCc1ccccc1)C(=O)Nc1ccccn1)N(O)C=O` belongs -8% (inactive). The same measure, in the same setting: to `Nc1c2c(nc3ccccc13)C(=Cc1ccc(O)cc1)CCC2` belongs 5% (inactive); to `Cc1[nH]c2c(c(=O)c1Cl)-c1ccc(Oc3cccc(C(F)(F)F)c3)cc1C2=O`, 2% (inactive).

What is called inhibition is the drop in the measured response relative to a control, in per cent.
